NPC1 promoter act: activates the NPC1 promoter; Huh7 NPC1 promoter luciferase reporter, 24 h; Potency, µM (top dose mostly 9.22 µM), inactives show top-dose activation, actives largely listed as activators; hit rate 2.4% among 320,000; also: % of control where 0% means no effect; nearly all actives have a fitted effect of over 60% in size
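Readout is luciferase luminescence, reflecting NPC1 promoter activation in stably transfected Huh7 cells after 24 h compound exposure at 37 °C in reduced-serum medium with 10% FBS.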
FLuc counter: firefly luciferase modulation, counter-screen for miR-21 project; Potency, µM (doses to about 57.5 µM), without a hit: at the highest dose activity change, negative = inhibition, usual class: inhibitors; P08659; purified FLuc, Km substrates, luminescence inhibition; hit rate 6.9% among 360,000;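 also: plate controls were vehicle for no effect and reference inhibitor for full effect; nearly all actives have a fitted effect of over 55% in size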
Target sequence (P08659 whole entry, looked up): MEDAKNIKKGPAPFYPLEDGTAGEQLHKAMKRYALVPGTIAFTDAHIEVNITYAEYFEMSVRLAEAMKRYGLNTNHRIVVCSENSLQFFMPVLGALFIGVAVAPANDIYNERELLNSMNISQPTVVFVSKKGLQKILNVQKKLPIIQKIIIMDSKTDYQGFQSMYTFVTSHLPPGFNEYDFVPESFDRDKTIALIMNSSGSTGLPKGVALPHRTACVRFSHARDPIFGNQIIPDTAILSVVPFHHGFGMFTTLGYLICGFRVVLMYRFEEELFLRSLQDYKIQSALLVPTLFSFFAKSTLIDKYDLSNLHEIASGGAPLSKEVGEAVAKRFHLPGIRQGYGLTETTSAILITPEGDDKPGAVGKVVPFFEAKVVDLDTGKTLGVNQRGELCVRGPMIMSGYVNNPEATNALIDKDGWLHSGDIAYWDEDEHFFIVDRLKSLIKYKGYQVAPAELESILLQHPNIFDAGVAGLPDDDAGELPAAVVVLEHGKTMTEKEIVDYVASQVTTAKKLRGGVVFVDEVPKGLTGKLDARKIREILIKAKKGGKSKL
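Biochemical qHTS of compounds, final roughly 60 µM downward over six points, against 10 nM purified firefly luciferase using Km concentrations of substrates (10 uM D-luciferin, 10 uM ATP) in Tris acetate pH 7.5 buffer; luminescence output.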
ELG1 genotox: genotoxicity induction in ELG1-luciferase HEK293T cells; HEK293T ELG1-luciferase reporter, luminescence, 16 h; hit rate 1.3% among 330,000; AID 504466; Potency, µM (highest dose often 46 µM), for inactives: at the highest dose activity change, positive = activation, actives largely listed as activators; also: % of control where 0% means no effect; nearly all actives have a fitted effect of over 60% in size
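Cells (2,000/well) expressing the ELG1-luciferase fusion are dosed by pin tool and kept 16 hr at 37 °C, 5% CO2. Signal comes from ONE-Glo luciferase reagent after 30 min at room temperature.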
SMN2 splice up: increases expression of the SMN2 splice variant. HEK293 SMN2-luciferase splicing reporter, luminescence, 30-36 h. hit rate 2.8% among 210,000. Potency, µM (titrated, usually from 46.1 µM), for the others: top-dose activity change, positive = activation, most hits filed as activators. AID 1458; also: % of control where 0% means no effect; nearly all actives have a fitted effect of over 55% in size
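HEK293 cells carry an SMN2 minigene-luciferase reporter in which exon 7 inclusion puts luciferase in frame. Cells were seeded at 2000 cells/well, attached for 10-12 hours, then exposed to compounds for 30-36 hours at 37C before ONE-Glo luminescence.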
KinaseGlo FLuc: Kinase-Glo luciferase inhibition (counter-screen); Kinase-Glo luciferase, ATP luminescence, 8 min; Potency, µM (titrated, usually from 38.3 µM), inactives show at the top dose activity change, negative = inhibition, actives largely listed as inhibitors; hit rate 0.28% among 200,000; also: % is scaled to controls: 0 for no effect and ±100 for the full control effect; nearly all actives have a fitted effect of over 60% in size
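Substrate mix (final 50 mM imidazole pH 7.2, 50 mM KCl, 7 mM MgCl2, 10 uM ATP, 0.01% Tween 20, 0.05% BSA) plus pin-tool compound, then Kinase-Glo detection mix; 8 min ambient, luminescence read.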
Rab9 promoter act: activators of Rab9 promoter | Huh7 Rab9 promoter-luciferase reporter, luminescence, 24 h | Potency, µM (series often up to 9.22 µM), inactives show at the top dose activation, negative = inhibition, usual class: activators | hit rate 2.8% among 320,000; also: % of control where 0% means no effect; nearly all actives have a fitted effect of over 60% in size
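Steps: seed 1500 Huh7 Rab9-luc cells per well, rest 2 h at 37 °C; add compound in DMSO; incubate 24 h; add luciferase reagent, 10 min ambient; read luminescence.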
* hit, by the source's call; ? = inconclusive; / = no result given. Shown are actives, neighbours in structure and some others; about 7.5% of the full set was active somewhere. Calls follow the shape of the dose curve; as a rule, active = well fitted curve in the direction sought with a large enough effect; inconclusive = small, poorly fitted or top-dose-only effect, or another doubt; inactive = no such curve, though single readings can be large; an effect the other way counts as inactive or inconclusive. Potency is read from the fitted curve at half-maximal effect.

SMILES	NPC1 promoter act	FLuc counter	ELG1 genotox	SMN2 splice up	KinaseGlo FLuc	Rab9 promoter act
Fc1ccc(CSc2nnc(-c3ccccn3)o2)cc1	1.4µM*	11µM*	?	/	/	2.2µM*
O=C(CSc1nnc(NC(=O)c2ccco2)s1)Nc1ccccc1Cl	2%	?	2%	/	/	4%
CCc1ccc(C(=O)CSc2n[nH]c(C)n2)cc1	30%	21µM*	5%	5%	0%	?
COc1ccc(C(=O)Cn2nnc(-c3ccccc3F)n2)cc1	21%	15µM*	4%	/	/	28%
Cc1ccc(Nc2nnc(SCC(=O)NCCN3C(=O)CSC3=O)s2)cc1C	?	1.7µM*	?	/	/	26%
O=C(CCc1nc2ccccc2s1)N1CCN(c2ccccc2)CC1	6%	3%	-12%	12%	2%	-3%
Cc1ccnc(Nc2nc(-c3ccccc3)cs2)c1	1.4µM*	1.1µM*	?	/	/	?
O=C(Nc1ccc(-c2cn3cccnc3n2)cc1)c1cc(Br)ccc1Cl	/	-1%	/	-11%	/	/
O=[N+]([O-])c1ccccc1/C=C/C=N/N1CCCCC1	?	11µM*	4.6µM*	16µM*	-3%	2.2µM*
COc1cc(-c2nnc(SCC(=O)c3ccc(C)cc3)o2)cc(OC)c1OC	2%	6%	-18%	-9%	0%	-3%
COc1ccc(CNC(=O)c2ccc(N3CCCC3)c(NC(=O)NCc3ccc(F)cc3)c2)cc1	/	-15%	/	/	/	/
O=C(/C=C/c1ccco1)Nc1ccccc1N1CCOCC1	-6%	-12%	-1%	2%	-2%	2%
COc1c(C)cccc1C(=O)Nc1ccc(CN2CCOCC2)cc1	3.2µM*	17µM*	?	16µM*	-1%	2.5µM*
O=C(Nc1cc(Cl)ccc1Cl)c1ccco1	-2%	-1%	3%	/	/	2%
CC(=O)c1cccc(OCc2cc(C(=O)N(C)C(C)c3ccccn3)no2)c1 (stereo not drawn)	2%	4%	-5%	/	/	7%
COc1ccccc1Oc1ccc(NC(=O)c2ccccc2)cc1	13%	-1%	4%	/	3%	?
O=C(/C=C/c1ccccc1Cl)NC1CCCCC1	2.8µM*	11µM*	?	/	/	3.5µM*
Cc1ccc(-c2cc(N)n[nH]2)cc1	5%	?	0%	?	-5%	3%
Cc1ccc(C(=O)NCCN2CCOCC2)cc1	-2%	-9%	6%	0%	1%	5%
Cc1cc(NC(=O)c2ccc(Cl)cc2)cc(C)c1OCC(=O)N1CCOCC1	3.2µM*	1.7µM*	10%	/	/	?
NC(=O)c1c(NC(=O)c2ccc([N+](=O)[O-])o2)sc2c1CCCC2	15%	-15%	1%	/	/	11%
Nc1c(C(=O)NCc2ccc3c(c2)OCO3)nnn1-c1ccc(OC(F)(F)F)cc1	7%	-3%	1%	-44%	-1%	11%
CC(=O)Nc1ccc(-c2csc(NC(C)c3ccccc3)n2)cc1 (stereo not drawn)	3%	?	-2%	22%	-5%	-10%
COc1ccccc1/C=C1\N=C(C(C)(C)C)OC1=O	-6%	17µM*	0%	/	/	-2%
COCCCNC(=O)CSC1=Nc2ccccc2C2=NC(CCC(=O)NCc3ccccc3OC)C(=O)N12 (stereo not drawn)	/	-2%	/	/	/	/
SMILES	NPC1 promoter act	FLuc counter	ELG1 genotox	SMN2 splice up	KinaseGlo FLuc	Rab9 promoter act
Cn1c(SCc2ccccc2F)nnc1-c1ccccn1	4µM*	?	?	11µM*	-5%	2.2µM*
CC(C)(C)NC(=O)/C=C/c1ccc(C(F)(F)F)cc1	-4%	27µM*	5%	-28%	2%	-7%
COc1ccc(OCc2ccc(-c3nc(C#N)c(N4CCC(C)CC4)o3)o2)cc1	/	-7%	/	/	/	/
CN(C)CCCNS(=O)(=O)c1cc(Cl)c(Cl)cc1Cl	-1%	1%	0%	/	/	1%
COc1ccc(-c2cc(C(=O)N3CCCCCC3)no2)cc1	0.4µM*	1.9µM*	4.6µM*	/	/	0.45µM*
O=C(c1ccccc1Cl)N1CCCC(c2nc3c(nnn3Cc3ccc(F)cc3F)c(=O)[nH]2)C1 (stereo not drawn)	/	-19%	/	-4%	/	/
COc1cc(OC)cc(C(=O)O/N=C(\N)c2cccc(C)c2)c1	?	24µM*	0%	/	/	?
Cc1ccc(-c2cn3cccc(C)c3n2)cc1	4µM*	1.1µM*	?	/	?	1.4µM*
O=C(CSc1nnc(NC(=O)c2ccccc2Cl)s1)NC1CC1	?	12µM*	17%	/	/	4.5µM*
Cc1ccccc1Nc1cc(C(=O)NCc2ccco2)c2ccccc2n1	-6%	15µM*	-7%	-9%	2%	-4%
CC(=O)Nc1cccc(C(=O)OCC(=O)N2CCC(c3ccccc3)=N2)c1	?	15µM*	?	/	/	?
CNC(=O)c1ccc(-c2ccc(OC)cc2)s1	1.3µM*	6.7µM*	?	18µM*	-3%	12%
Cc1cc(OCCCSc2nc(-c3ccc(C(C)(C)C)cc3)nc3cc(=O)[nH]n23)ccc1Cl	/	-13%	/	/	/	/
O=c1c2c3c(sc2nc(NCCO)n1Cc1ccco1)CCCCC3	14%	15µM*	17%	41%	-1%	13%
Cc1nc2c(sc3nc4c(cc32)COC(C)(C)C4)c(=O)n1CC(=O)NCc1ccco1	-7%	8.5µM*	?	13µM*	-10%	?
Cc1cc(NC(=O)c2ccc(Cl)cc2)no1	?	7.6µM*	8.2µM*	11µM*	-2%	3.2µM*
CCCOc1ccccc1/C=C(\C#N)C(=O)Nc1cccnc1	8%	19µM*	?	/	/	28%
Cc1cccc(NC(=O)Nc2nnc(N(C)Cc3ccccc3)s2)c1	/	-14%	/	/	/	/
CCOc1ccc2nc(NC(=O)CN3C(=O)C4CCCCC4C3=O)sc2c1 (stereo not drawn)	22%	6µM*	6%	/	/	21%
O=C(NCc1ccccn1)c1cc(-c2ccc(-c3ccccc3)cc2)nc2ccccc12	2.2µM*	0.38µM*	-8%	/	/	3.5µM*
CC1=C(C(=O)NCc2ccccc2C)C2(CCCCCC2)OC1=O	/	-9%	/	/	/	/
N#Cc1c(-n2ncnc2-c2ccccc2C(F)(F)F)sc2c1CCCCC2	/	0.24µM*	/	-8%	/	/
O=C(OCc1cc(=O)n2ccsc2n1)c1ccc(OC(F)F)cc1	-1%	0%	0%	/	/	-7%
O=C(Nc1nnc(/C=C/c2ccccc2)s1)c1ccco1	18%	12µM*	4%	/	/	22%
COc1ccc(CCNC(=O)Cc2cc(OC)c(OC)cc2[N+](=O)[O-])cc1OC	-4%	8%	-4%	16%	3%	-9%
O=C(Nc1cccc2nsnc12)c1ccc2c(c1)OCCO2	?	11µM*	?	?	-25%	3.5µM*
CC(NC(=O)c1ccc2c(c1)sc1nc(-c3ccccc3)cn12)C12CC3CC(CC(C3)C1)C2 (stereo not drawn)	/	0%	/	/	/	/

From PubChem
